Among the data in PubChem BioAssay (NCI) are growth values, retold here.

SMILES strings stand for the structures. The panel holds about 83,000 compounds, 20% with a hit somewhere; the sample as a whole holds those more often.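 Testing used 96-well plates and a 48-hour single-concentration exposure. Example: -40 means 40% of the starting cells died.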 Active and inactive are the calls of the source. Rule for the calls: active = growth percent below 10; inactive = the rest.

Holding throughout (assay): NCI-60 one-dose screen, 48 h (100 = growth as untreated, 0 = no growth, -100 = all killed)
The test system of one test is NCI-H226 lung. To be noted: 10 µM.
The test system of another test is NCI-H322M lung. To be noted: 10 µM.
Another test concerns HOP-62 NSCLC. To be noted: 10 µM.
For the next test, the system named is NCI-H460 lung. To be noted: 10 µM.
For the next test, the system named is NCI-H522 lung. To be noted: 10 µM.
A further test relates to COLO 205 colon. To be noted: 10 µM.
Another test deals with DU-145 prostate. To be noted: 10 µM.
Another test deals with K-562 leukemia. To be noted: 10 µM.
The test system of another test is SF-539 CNS. To be noted: 10 µM.
A further test concerns M14 melanoma. To be noted: 10 µM.
A further test has as its system HCT-15 colon. To be noted: 10 µM.
The test system of a further test is HT29 colon. To be noted: 10 µM.
For another test, the system named is SNB-75 CNS. To be noted: 10 µM.
A further test has as its system SNB-19 CNS. To be noted: 10 µM.
In the next test the test system is LOX IMVI melanoma. To be noted: 10 µM.
Another test has as its system MOLT-4 leukemia. To be noted: 10 µM.
A further test relates to SR leukemia. To be noted: 10 µM.
The subject of the next test is RPMI-8226 leukemia. To be noted: 10 µM.
The next test relates to SK-OV-3 ovarian. To be noted: 10 µM.
The subject of the next test is MDA-MB-468 breast. To be noted: 10 µM unless noted.

With `COc1ccc(C(=O)COc2ccc(NC(=O)Nc3ccc(Cl)c(C(F)(F)F)c3)cc2)cc1`, the growth is 4.95% (active) with NCI-H226 lung; 36.3% (inactive) in the test on NCI-H322M lung; 42.8% (inactive) in the test on HOP-62 NSCLC; 25.5% (inactive) with NCI-H460 lung; -43.2% (active) in the test on NCI-H522 lung; 7.1% (active) with COLO 205 colon. For the same molecule, the growth is 47.3% (inactive) in the test with DU-145 prostate; 37.5% (inactive) in the test with K-562 leukemia; 33.7% (inactive) with SF-539 CNS; 19% (inactive) in the test on M14 melanoma; 8.56% (active) in the test on HCT-15 colon; 21.1% (inactive) in the test on HT29 colon. Besides, the growth in the test with SNB-75 CNS was 33% (inactive); in the test with SNB-19 CNS it was 21.9% (inactive); in the test with LOX IMVI melanoma, -60.5% (active); in the test with MOLT-4 leukemia, 15.6% (inactive); with SR leukemia it was 7.72% (active); with RPMI-8226 leukemia, 19.1% (inactive). Moreover, the growth with SK-OV-3 ovarian was 41.8% (inactive); with MDA-MB-468 breast, -15.1% (active).
Turning to `COc1ccc(C2c3sc4ccc(C)cc4c3Oc3nc(N)nc(N)c32)cc1` (stereo not given), the growth with NCI-H226 lung was 78.5% (inactive); in the test with NCI-H322M lung, 89.3% (inactive); in the test with HOP-62 NSCLC, 79.4% (inactive); in the test with NCI-H460 lung, 88.8% (inactive); with NCI-H522 lung it was 57.2% (inactive); in the test on COLO 205 colon, 93.7% (inactive). Further, the growth in the test with DU-145 prostate was 102% (inactive); in the test with K-562 leukemia, 50.9% (inactive); in the test with SF-539 CNS, 69.6% (inactive); in the test with M14 melanoma it was 74.8% (inactive); with HCT-15 colon, 59.9% (inactive); in the test on HT29 colon, 99.1% (inactive). Besides, the growth is 70.9% (inactive) with SNB-75 CNS; 84.5% (inactive) in the test with SNB-19 CNS; 80.8% (inactive) in the test with LOX IMVI melanoma; 89.9% (inactive) in the test with MOLT-4 leukemia; 51.2% (inactive) in the test with SR leukemia; 83.6% (inactive) in the test on RPMI-8226 leukemia. In addition, the growth in the test with SK-OV-3 ovarian is 89.3% (inactive); in the test on MDA-MB-468 breast it was 79.8% (inactive).
As to `Cc1ccc2sc3c(c2c1)Oc1nc[nH]c(=O)c1C3c1cccc(F)c1` (stereo not given), the growth is 80.6% (inactive) in the test with NCI-H226 lung; 96.7% (inactive) in the test with NCI-H322M lung; 98.6% (inactive) in the test on HOP-62 NSCLC; 102% (inactive) in the test with NCI-H460 lung; 82.8% (inactive) in the test on NCI-H522 lung; 105% (inactive) in the test on COLO 205 colon. In addition, the growth in the test with DU-145 prostate is 105% (inactive); in the test with K-562 leukemia, 81.7% (inactive); in the test with SF-539 CNS, 99.6% (inactive); in the test with M14 melanoma, 99.4% (inactive); in the test on HCT-15 colon, 92.6% (inactive); in the test with HT29 colon it was 103% (inactive). For the same molecule, the growth in the test on SNB-75 CNS was 84.2% (inactive); in the test on SNB-19 CNS, 92.6% (inactive); in the test with LOX IMVI melanoma, 107% (inactive); with MOLT-4 leukemia it was 97% (inactive); in the test on SR leukemia, 96.3% (inactive); in the test with RPMI-8226 leukemia it was 88.7% (inactive). The growth was 93.5% (inactive) with SK-OV-3 ovarian and 78% (inactive) in the test with MDA-MB-468 breast.
